Among all 1,500 compounds or so, about 460 (31%) were called active. Inconclusive results (about 1%) are left out.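 How the source made its calls: active means curve reaches 40% activation over neutral controls at an AC40 no higher than the top valid tested concentration; inconclusive means no clear call, values can overlap the other calls; inactive means signal moving opposite to the expected increase, and the rest.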 Only a sample is shown. Measured potencies and affinities stand elsewhere.
assay: GLuc-reported insulin release enhancers, glucose-stimulated beta cells – cell-based, INS-1E, Gaussia luciferase, luminescence, cherry-pick, set 2, dose response (AID 977607); conditions: INS-1E GLuc insulin secretion reporter, 2-3 h, stronger effect = higher value; at 35 µM, 100% = signal doubled over neutral wells unless noted;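 further: 0% = median of the plate neutral control wells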

Max activation, inactive:
CN(Cc1ccccc1)C(=S)NC(=O)c1ccc(-c2ccccc2)cc1 -29.1% [at 3.8 µM, 100% = signal doubled over neutral wells]
COc1cc(NC(=O)c2c(-c3ccccc3Cl)noc2C)c2ncccc2c1 -28.8% [at 11 µM, 100% = signal doubled over neutral wells]
Cc1cccnc1NC(=O)c1ccc(S(=O)(=O)N2CCCCC2)cc1 -21.1% [at 3.8 µM, 100% = signal doubled over neutral wells]
CC1CC(C)CN(CC(O)COCc2ccccc2F)C1 (stereo not given) -21.2% [at 0.0016 µM, 100% = signal doubled over neutral wells]
COc1ccc(OC)c(N(CC(=O)NN=C2CCN(C)CC2)S(=O)(=O)c2ccccc2)c1 -25.4% [at 0.135 µM, 100% = signal doubled over neutral wells]
CC(NC(=O)C1CCCN1S(=O)(=O)c1ccc2c(c1)n(C)c(=O)c(=O)n2C)c1ccccc1 (stereo not given) -14.2% [at 0.015 µM, 100% = signal doubled over neutral wells]
c1cc2c(cc1CN1CCN(C3CCCCCC3)CC1)OCO2 -12.6% [at 0.135 µM, 100% = signal doubled over neutral wells]
Cc1cc(S(=O)(=O)NCc2cccnc2)ccc1F -23% [at 3.8 µM, 100% = signal doubled over neutral wells]
O=C(Nc1nonc1NC(=O)c1cccs1)c1cccs1 -48.2%
COC(=O)c1sc2ccccc2c1NC(=O)c1cccs1 -14.7% [at 0.046 µM, 100% = signal doubled over neutral wells]
Cc1ccc(NC(=O)c2cccs2)cc1NC(=O)c1ccccc1Cl 18.8% [at 1.2 µM, 100% = signal doubled over neutral wells]
Cc1cc(C)nc(NC(=O)c2ccc(Cl)cc2Cl)n1 -21.7% [at 0.135 µM, 100% = signal doubled over neutral wells]
CCCCNC(=O)c1ccccc1NC(=O)C1=C(C)OCCS1 -8.81% [at 0.005 µM, 100% = signal doubled over neutral wells]
CCOC(=O)c1nc(NCc2cccnc2)c2ccccc2n1 -21% [at 1.2 µM, 100% = signal doubled over neutral wells]
O=C(O)CCCC(=O)N1CCN(c2nc(-c3ccccc3)c3ccccc3n2)CC1 16.9% [at 0.42 µM, 100% = signal doubled over neutral wells]
CS(=O)(=O)N1CCN(c2ccccc2NC(=O)c2ccco2)CC1 22.3%
O=C(Nc1ccccc1N1CCOCC1)C1=NN(c2ccccc2)C(=O)CC1 16.2%
CC1(C(=O)NCC2CCCCC2)CCN1CCc1ccccc1 (stereo not given) -18.8% [at 0.0016 µM, 100% = signal doubled over neutral wells]
CC(C)(C)OC(=O)N1CCCN(C(=O)c2ccc(Cl)cc2)CC1 -21.4% [at 0.135 µM, 100% = signal doubled over neutral wells]
CN1CCN(C(=O)c2cccc(-c3cnc4cnc(-c5ccccc5Oc5ccccc5)cn34)c2)CC1 -43%
N#CN=CN1CC=C(c2ccc(Cl)cc2)CC1 30.6% [at 3.8 µM, 100% = signal doubled over neutral wells]
CC1=NN(C(N)=S)C(=O)C1N=Nc1ccccc1C (stereo not given) -15.4%
Cc1cc(C)n(-c2nc(NCCN(C)C)c3c4c(sc3n2)CCCC4)n1 22.9%
O=C(Cn1[nH]c(=O)c2ccccc2c1=O)OCC(=O)c1ccc(F)cc1 -10.7% [at 0.046 µM, 100% = signal doubled over neutral wells]
CC(=O)Nc1nc(CC(C)C)cc(-c2ccco2)c1C#N -15.6% [at 0.135 µM, 100% = signal doubled over neutral wells]
CCOC(=O)c1sc2ncn(/N=C/c3cccnc3)c(=O)c2c1C -22.4% [at 0.0016 µM, 100% = signal doubled over neutral wells]
Cc1cccc(C)c1NC(=O)NC1CCc2ccccc21 (stereo not given) -27.2%
Cc1noc(C)c1NC(=O)N(C)C[C@H]1Oc2c(NC(=O)C3CCCCC3)cccc2C(=O)N([C@H](C)CO)C[C@@H]1C -26.4% [at 0.015 µM, 100% = signal doubled over neutral wells]
COc1ccc(C(=O)c2cnc[nH]2)cc1OC -12% [at 0.015 µM, 100% = signal doubled over neutral wells]
CCC(c1nnnn1-c1ccc2c(c1)OCCO2)N1CCc2ccccc2C1 (stereo not given) 36.8% [at 1.2 µM, 100% = signal doubled over neutral wells]
COc1ccc(C2=NN(C(=O)c3ccco3)C(c3ccco3)C2)cc1OC (stereo not given) 9.84% [at 0.42 µM, 100% = signal doubled over neutral wells]
COc1ccc(N2CC(NS(=O)(=O)c3cccs3)CC2=O)cc1OC (stereo not given) -12.7% [at 11 µM, 100% = signal doubled over neutral wells]
COc1ccc(-c2nc(CCNC(=O)c3ccco3)cs2)cc1OC 53% [at 0.015 µM, 100% = signal doubled over neutral wells]
COc1ccc2c(c1)[C@@]1(OCCC=C[C@H]1C)C(=O)N2CC1CC1 15.8% [at 11 µM, 100% = signal doubled over neutral wells]
O=C(NNC(=O)c1cc2cc3ccccc3nc2s1)c1cccc(C(F)(F)F)c1 -20.1% [at 0.015 µM, 100% = signal doubled over neutral wells]
CC(C)Cc1nc2oc3c(NCc4cccnc4)ncnc3c2c2c1CCC2 30.3% [at 0.42 µM, 100% = signal doubled over neutral wells]
CCc1ccc2c(c1)cc(CN(Cc1ccco1)C(C)=O)c1nnnn12 -18.4% [at 0.005 µM, 100% = signal doubled over neutral wells]
O=C(Nc1nccs1)c1cc(N2CCOCC2)nc2ccccc12 -23.7%
COc1ccc(-c2nc(N3CCC(C)CC3)[nH]c(=O)c2C#N)cc1 28.1% [at 11 µM, 100% = signal doubled over neutral wells]
COc1ccc(C)c(-n2c(=O)n(Cc3ccccc3)c(=O)c3[nH]cnc32)c1 38.9% [at 0.42 µM, 100% = signal doubled over neutral wells]
COc1cccc(-n2c(=O)n(Cc3ccccc3)c(=O)c3[nH]cnc32)c1C 14.5%
CCc1nc2c(OCc3ccccc3C)cccn2c1N(C)C(=O)c1ccco1 -25.5%
C=CCNC(=S)Nc1ccc2cn[nH]c2c1 -18.8% [at 0.0016 µM, 100% = signal doubled over neutral wells]
O=C(Nc1ccnn1C1CCN(C2CCC2)CC1)c1ccccc1Cl -5.42%
COc1ccc(N2C(=O)CC(Sc3nc(C)cc(C)c3C#N)C2=O)cc1 (stereo not given) -11.1% [at 11 µM, 100% = signal doubled over neutral wells]
CCNc1nc(NCC)nc(Nn2cnnc2)n1 -14.4% [at 0.42 µM, 100% = signal doubled over neutral wells]
CC(C)Cn1nc(-c2ccccc2)c2ccccc2c1=O -16.6% [at 0.0016 µM, 100% = signal doubled over neutral wells]
Cc1ccc(-c2[nH]nc3c2C(c2cccnc2)C(C#N)=C(N)O3)cc1 (stereo not given) 36.3% [at 0.0016 µM, 100% = signal doubled over neutral wells]
COCCNc1nc(NCCCN(C)C)c2sccc2n1 -23.1%
COCCNc1nc(Oc2ccc(C(N)=O)cc2)c2sccc2n1 -20.7% [at 0.0016 µM, 100% = signal doubled over neutral wells]
CCCN1Cc2cccc(C(=O)NCc3ccccc3)c2C1=O -24.8% [at 0.046 µM, 100% = signal doubled over neutral wells]
Cc1ccc2c(c1)CCCN2C(=O)c1ccc2c(c1)OCO2 -14.4% [at 0.0016 µM, 100% = signal doubled over neutral wells]
CCOc1ccc(CCNC(=O)COc2cccc(-n3cnnn3)c2)cc1OCC -22.6% [at 0.005 µM, 100% = signal doubled over neutral wells]
CCOc1ccc(CCNC(=O)COC(=O)c2cccnc2SC)cc1OCC -22.4% [at 0.0016 µM, 100% = signal doubled over neutral wells]
COc1ccccc1Nc1c2c(nc3ccc(N)cc13)CCCC2 -15.8% [at 0.135 µM, 100% = signal doubled over neutral wells]
